Measurements from PubChem BioAssay (NCATS).
Records with an inconclusive call do not appear. Activity calls are given as the source filed them. Unless noted, the rule behind the calls is not given here.

What was measured:
[1] = qHTS profiling of the MIPE4 collection as inhibitors of Plasmodium falciparum (3D7) proliferation (AID 743344);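 note: scaled between DMSO vehicle wells and 0.29 µM artemisinin as full inhibition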; settings: P. falciparum 3D7 in erythrocytes, SYBR Green DNA fluorescence, 72 h; at 28.5 µM unless noted
Method in brief: (§1)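 Erythrocytes infected with P. falciparum (0.3% parasitemia, 2.5% hematocrit) incubated with compounds 72 h at 37 C, 5% CO2. Lysis with saponin/Triton buffer containing SYBR Green I, overnight at room temperature in the dark; DNA fluorescence (485/535 nm) normalised to 0.29 uM artemisinin and DMSO.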

[2] = qHTS profiling of the MIPE4 collection as inhibitors of Plasmodium falciparum (DD2) proliferation (AID 743345); settings: P. falciparum Dd2 in erythrocytes, SYBR Green DNA, 72 h; at 28.5 µM unless noted
Method in brief: as §1

[3] = qHTS profiling of the MIPE4 collection as inhibitors of Plasmodium falciparum (DD2) proliferation (Rep 2) (AID 743346); settings: P. falciparum Dd2 in erythrocytes, SYBR Green DNA, 72 h; at 28.5 µM unless noted
Method in brief: as §1

[4] = qHTS profiling of the MIPE4 collection as inhibitors of Plasmodium falciparum (HB3) proliferation (AID 743347);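 note: plate controls were DMSO vehicle wells for no effect and artemisinin wells for full effect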; settings: P. falciparum HB3 in erythrocytes, SYBR Green DNA, 72 h; at 28.5 µM unless noted
Method in brief: as §1

[5] = High-throughput drug toxicity screening in the BPDCN cell line Gen2.2 (AID 1224824); settings: Gen2.2 BPDCN cells; at 45.8 µM (top of the series) unless noted;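 note: cells exposed to compounds for 48 h before reading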
Method in brief: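 Readout is ATP luminescence from Gen2.2 cells after two days of drug exposure in serum-containing medium at 37 °C. Values express percent activity, with vehicle defining full signal and 9.2 uM bortezomib defining zero.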

[6] = High-throughput drug toxicity screening in the BPDCN cell line Cal-1 (AID 1224825); settings: Cal-1 BPDCN cell viability, qHTS; at 45.8 µM (top of the series) unless noted
Method in brief: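 Cal-1 cells, 500 per well in phenol-red-free RPMI with 10% FBS, exposed to compounds for 48 hours at 37C, 5% CO2. Viability read by CellTiter-Glo luminescence; percent activity normalized to DMSO (100%) and 9.2 uM bortezomib final (0%).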

[7] = qHTS assay for measurement of the activity of small molecule inhibitors on Zika virus induced Caspase-3 activity in human iPSC derived neural progenitor cells (hNPCs) (AID 1224857; active = well fitted inhibition curve with a large enough effect; note: nearly all actives have a fitted effect of over 65% in size; note: potency is the fitted concentration of half-maximal effect)
Method in brief: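 Cells were plated at 350 per well and grown 16 to 20 hours. Compound pretreatment lasted one hour, after which ZIKV (2 FFU/cell) was added for 6 hours. Percent inhibition was normalized between uninfected and infected controls.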

[8] = qHTS assay for measurement of the activity of small molecule inhibitors on Zika virus induced Caspase-3 activity in human astrocytoma cells (AID 1224859; active = well fitted inhibition curve with a large enough effect;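 note: plate controls were ZIKV-infected untreated cells for no effect and uninfected cells for full effect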)
Method in brief: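 Percent inhibition of virus-induced caspase-3/7 signal is calculated against uninfected and ZIKV-infected control cells. Cells are SNB-19, infected at 2 FFU/cell for 6 h after 1 h compound exposure.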

[9] = qHTS Screen of the MIPE 4.0 Collection Against Ewings Sarcoma (RDES) (AID 1259252; active = well fitted inhibition curve with a large enough effect; note: nearly all actives have a fitted effect of over 35% in size; note: potency is the fitted concentration of half-maximal effect)
Method in brief: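 Log-phase cells in RPMI with 5% FBS attached for 4 h, then received compounds as a titration for 48 h at 37C, 5% CO2. Viability was read by CellTiter-Glo luminescence and normalized to DMSO and no-cell wells.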

SMILES | parasite growth, % of DMSO control [1] [%] | parasite growth remaining, % of DMSO control (lower = more inhibition) [2] [%] | parasite growth, % of control (lower = inhibition) [3] [%] | growth, % of control [4] [%] | cell viability, % of control (lower = more cytotoxic) [5] [%] | viability (% of control) [6] [%] | Potency [7] | Potency [8] | Potency [9]
CN(C)c1ccc(-c2nc3ncc(Cl)c(N4CCN(CC(=O)Nc5nccs5)CC4)c3[nH]2)cc1 | 6.94 | 9.69 | 8.18 | 2.92 | 3.51 | 8.53 | inactive | inactive | 20.9 µM (active)
Cc1ccc(C(=O)N(CCCN)[C@@H](c2oc3cc(Cl)ccc3c(=O)c2Cc2ccccc2)C(C)C)cc1 | 4.68 | 8.7 | 8.99 | 5.08 | 8.98 | 3.72 | inactive | inactive | inactive
Cc1cc(NC(=O)Nc2ccc(N(C)C)cc2)c2cc(F)cc(F)c2n1 | 9.65 | 46 | 10.9 | 10.1 | 149 | 112 | inactive | inactive | inactive
O=C1C(c2c(O)[nH]c3ccccc23)=Nc2ccccc21 | 90.1 | 86.5 | 73.7 | 98.4 | 52.3 | 68.6 | inactive | inactive | 0.469 µM (active)
CNc1nc(Nc2ccc(C(=O)N3CCOCC3)cc2OC)ncc1Cl | 69.3 | 90.3 | 56.9 | 54.9 | 103 | 93.7 | inactive | inactive | inactive
COc1cc(F)c(C(C)C)cc1-c1ccc(C(F)(F)F)cc1CN1C(=O)O[C@H](c2cc(C(F)(F)F)cc(C(F)(F)F)c2)[C@@H]1C | 6.82 | 9.07 | 31.9 | 9.46 | 115 | 33.1 | inactive | inactive | inactive
CC[C@H](C)n1cc(C)c2c(C(=O)NCc3c(C)cc(C)[nH]c3=O)cc(-c3ccc(N4CCNCC4)nc3)cc21 | 4.84 | 8.83 | 8.77 | 6.2 | 133 | 39.5 | inactive | inactive | 23.5 µM (active)
CNC1CCC(N(Cc2cccc(-c3ccncc3)c2)C(=O)c2sc3ccccc3c2Cl)CC1 (centres undefined) | 4.86 | 7.31 | 9.91 | 6.96 | 3.76 | 1.63 | inactive | inactive | 26.4 µM (active)
CSc1cccc(Nc2ncc3cc(-c4c(Cl)cccc4Cl)c(=O)n(C)c3n2)c1 | 5.72 | 13.9 | 9.88 | 9.92 | 288 | 34.2 | inactive | inactive | 0.0935 µM (active)
CN1CCC[C@H]1CCO[C@](C)(c1ccccc1)c1ccc(Cl)cc1 | 12.4 | 13.4 | 23.9 | 10.3 | 77.3 | 50.8 | inactive | inactive | 20.9 µM (active)
COc1cc2ncn(-c3cc(OCc4ccccc4S(C)(=O)=O)c(C#N)s3)c2cc1OC | 76.2 | 103 | 75.9 | 90.8 | 146 | 95.9 | inactive | inactive | 16.6 µM (active)
CCCCCOC(=O)Nc1nc(=O)n([C@@H]2O[C@H](C)[C@@H](O)C2O)cc1F (some centres undefined) | 253 | 102 | 83.9 | 171 | 124 | 102 | inactive | inactive | inactive
CCCC1OC2C[C@@H]3[C@H]4CCC5=CC(=O)C=C[C@]5(C)[C@H]4C(O)C[C@]3(C)[C@]2(C(=O)CO)O1 (some centres undefined) | 11.7 | 20.2 | 15.8 | 5.33 | 12.2 | 11.8 | inactive | inactive | inactive
COc1cc2nc(-c3cc(F)ccc3O)nc(N[C@@H]3CNC[C@@H]3C(C)(C)O)c2cc1OC | 6.37 | 6.09 | 8.84 | 3.61 | 4.14 | 5.24 | inactive | inactive | 23.5 µM (active)
CC1C(=O)OC2C(O)C34C5CC(C(C)(C)C)C36C(OC(=O)C6O)OC4(C(=O)O5)C12O (centres undefined) | 93.4 | 94.5 | 85.6 | 83.4 | 158 | 16.8 | inactive | inactive | 13.2 µM (active)
O=c1[nH]nc(OCCCc2ccc(Cl)cc2)c(NCc2cccnc2)c1Br | 6.4 | 6.08 | 30.4 | 10.3 | 9.32 | 8.48 | inactive | inactive | 18.7 µM (active)
N#CC(c1ccnc(NCCc2cccnc2)n1)c1nc2ccccc2s1 (centres undefined) | 4.46 | 18.6 | 15.5 | 7.28 | 9.41 | 3.4 | inactive | inactive | 23.5 µM (active)
Cc1c(-c2cccc3c(CCCOc4cccc5ccccc45)c(C(=O)O)n(Cc4cccnc4)c23)c(COc2ccc(N3CCN([S+](=O)([O-])N(C)C)CC3)cc2)nn1C | 5.78 | 7.43 | 15.4 | 4.06 | 121 | 86.1 | inactive | inactive | 16.6 µM (active)
COc1cc2c(cc1OC)[C@@H]1Cc3ccc(OC)c(OC)c3CN1CC2 | 25.7 | 36.6 | 26.7 | 11.1 | 132 | 20.2 | inactive | inactive | 7.43 µM (active)
CO[C@H]1/C=C\O[C@@]2(C)Oc3c(C)c(O)c4c(O)c(c5c(nc6cc(C)ccn65)c4c3C2=O)NC(=O)C(C)=CC=C[C@H](C)[C@H](O)[C@@H](C)[C@@H](O)[C@@H](C)[C@H](OC(C)=O)[C@H]1C | 11 | 31.8 | 7.3 | 5.21 | 4.46 | 32.4 | inactive | inactive | inactive
C[C@]12CCC3=C4CCC(=O)C=C4CC[C@@H]3[C@H]1CC[C@@]2(O)CC#N | 92.8 | 97.5 | 71 | 93 | 106 | 107 | inactive | inactive | inactive
CCNC(=O)[C@H]1O[C@@H](n2cnc3c(N)nc(NCCc4ccc(CCC(=O)O)cc4)nc32)[C@H](O)[C@H]1O | 93.9 | 110 | 116 | 99.8 | 96.2 | 129 | inactive | inactive | inactive
O=C(Nc1ncc(SCCN2CCCC2)s1)[C@]1(c2ccc(S(=O)(=O)C3CC3)cc2)C[C@@H]1C1CCCCC1 | 6.74 | 7.78 | 20.2 | 10.1 | 116 | 92.3 | inactive | inactive | 13.2 µM (active)
COc1ccc(-c2cc3nccn3c(Nc3ncccc3C(N)=O)n2)cc1OC | 4.5 | 9.28 | 5.75 | 2.93 | 47.7 | 26.1 | inactive | inactive | 14.8 µM (active)
CC(C)N(CCCNC(=O)Nc1ccc(C(C)(C)C)cc1)C[C@H]1O[C@@H](n2cc(Br)c3c(N)ncnc32)[C@H](O)[C@H]1O | 5.02 | 7.13 | 9.5 | 7.54 | 116 | 61.2 | inactive | inactive | 23.5 µM (active)
CCC(C)SSc1ncc[nH]1 (centres undefined) | 86.2 | 94.1 | 89.6 | 92.3 | 7.07 | 6.97 | 26.4 µM (active) | inactive | 23.5 µM (active)
